# Test results: publication PMC5540273 (PLoS ONE, 2017)
# Test system: T1, LOK
# T1 construct: gene STK10
# Conditions: concentration: 1 μM, replicates: in singlicate; n = 1
# 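Further: KINOMEscan kinase panel screen.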
row,Compound,%Inh [%]
1,Cc1occc1-c1ncc(OC[C@@H](N)Cc2c[nH]c3ccccc23)cc1-c1ccc2[nH]nc(C)c2c1.O=C(O)C(F)(F)F [GSK682037],85
2,Cc1cccc(Nc2nc(N[C@H]3CCNC3)ncc2C(N)=O)c1.Cl [GSK2197149],0
3,CN(c1ccc(NC(=O)Nc2cc(C(F)(F)F)ccc2F)cc1)c1ccnc(Nc2ccc(S(N)(=O)=O)cc2)n1 [GW809893],100
4,CNC(=O)c1ccccc1Nc1nc(Nc2ccc(N3CCOCC3)cc2)ncc1Cl.Cl [GSK1576028],96.4
5,Cl.Cl.NCC(NC(=O)c1cc(-c2ccccc2)c(-c2ccnc3[nH]ccc23)s1)c1ccccc1 (stereo not shown) [GSK1321561],0
6,NCCCC(NC(=O)c1cc(Br)c(-c2ccnc3[nH]ccc23)s1)c1ccccc1.O=C(O)C(F)(F)F.O=C(O)C(F)(F)F (stereo not shown) [GSK1287544],0
7,O=C(Nc1cccc(Oc2ccc3nc(NC(=O)C4CC4)cn3n2)c1)c1ccccc1C(F)(F)F,95.1
8,Nc1n[nH]c2cnc(-c3ccccc3)cc12 [SB-642124],0
9,CN1CCN(Cc2cccc(-c3ccc4c(Nc5ccc(Oc6ccccc6)cc5)ccnc4c3)c2)CC1 [GW578342],21
10,Nc1ncc(-c2cccnc2)c2scc(-c3ccc4c(c3)CCN4C(=O)Cc3ccccc3)c12 [GSK683281],75
11,O=C(Nc1cccc(-c2nn3ncccc3c2-c2ccnc(Nc3ccccc3)n2)c1)c1c(F)cccc1F [GSK198271],99
12,Cl.c1ccc(-c2ccc3c(Nc4ccc5[nH]ccc5c4)ccnc3c2)nc1 [GW440138],51
13,Cc1ccc(C(=O)Nc2ccc(Nc3ccnc4cc(-c5nccs5)ccc34)cc2O)cc1.Cl [GW494702],68
